Sampled rows, rich in hits. Any-hit rate of the full collection: about 8.3%.
Giardia FBPA inh: qHTS Assay for Inhibitors of Fructose-1,6-bisphosphate Aldolase from Giardia Lamblia. A8B2U2. purified Giardia FBPA. Potency, µM (series often up to 59.6 µM), for the others: at the highest dose activity, negative = inhibition, actives largely listed as inhibitors. hit rate 0.71% among 290,000; note: potency is the fitted concentration of half-maximal effect; nearly all actives have a fitted effect of over 55% in size
Target sequence (A8B2U2 whole entry, looked up): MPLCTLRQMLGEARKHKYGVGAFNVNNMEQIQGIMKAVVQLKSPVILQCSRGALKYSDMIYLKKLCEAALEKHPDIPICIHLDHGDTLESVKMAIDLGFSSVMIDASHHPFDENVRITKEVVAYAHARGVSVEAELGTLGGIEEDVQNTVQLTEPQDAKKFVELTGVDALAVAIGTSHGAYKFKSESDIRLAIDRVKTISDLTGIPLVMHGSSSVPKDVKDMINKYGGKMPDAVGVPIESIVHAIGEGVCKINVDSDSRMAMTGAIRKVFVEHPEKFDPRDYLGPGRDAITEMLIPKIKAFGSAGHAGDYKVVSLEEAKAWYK
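40 nM FBPA preincubated 10 min at RT with compound (up to 57.5 uM final), then substrate plus GAPDH/TPI/NAD/arsenate coupling and diaphorase/resazurin added. Fluorescence read after 20 min at RT, 525/598 nm.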
Lassa entry inh: qHTS for Inhibitors of binding or entry into cells for Lassa Virus. hit rate 1.2% among 300,000. Lassa virus pseudotype entry inhibition, cell reporter. Potency, µM (titrated, usually from 37.9 µM), without a hit: at the top dose activity change, negative = inhibition, most hits filed as inhibitors; calls by dose curve; tested in HEK293 cells; note: potency is the fitted concentration of half-maximal effect; nearly all actives have a fitted effect of over 50% in size
Marburg entry inh: qHTS for inhibitors of binding or entry into cells for Marburg Virus. hit rate 1.8% among 300,000. AID 540276, 2011. Potency, µM (titrated, usually from 37.8 µM), for the others: top-dose activity change, negative = inhibition, most hits filed as inhibitors. Marburg virus pseudotyped entry inhibition, cell reporter; calls by dose curve; tested in HEK293 cells; note: potency is the fitted concentration of half-maximal effect
HCMV antiviral: qHTS Assay for inhibitors of the human cytomegalovirus (HCMV) | HFF cells, HCMV-luciferase reporter, 72 h; stronger effect = lower value | activity change, negative = inhibition, % at 57.5 µM | hit rate 4.5% among 410,000; in the data active = activity change below about -60%; inconclusive = no clear call, values can overlap the other calls; inactive = above about -39%
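Luciferase read-out from HCMV-luciferase-infected HFFs (MOI 1 PFU/cell) 72 h post infection at 37C; compounds added after 16 h cell attachment; activity normalized between buffer-only basal and Salinomycin (10uM) inhibitor controls.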
FMDV inh: High Throughput Screening for Foot and Mouth Disease Virus Antivirals; Potency, µM (top dose mostly 57.9 µM), for the others: top-dose activity change, negative = inhibition, actives largely listed as inhibitors; FMDV antiviral cell-based qHTS; hit rate 1.2% among 410,000; AID 1159524, 2015; calls by dose curve; tested in HEK293T cells; note: read-out not given here; potency is the fitted concentration of half-maximal effect; nearly all actives have a fitted effect of over 45% in size
HCV inhibitor: qHTS Assay for Inhibitors of Hepatitis C Virus (HCV) | Huh7.5.1 HCVcc-Cre infection, luciferase reporter, 44 h | Potency, µM (titrated, usually from 41.8 µM), for the others: at the top dose activity change, negative = inhibition, hits mostly inhibitors | AID 651820, 2012 | hit rate 3.4% among 340,000; note: potency is the fitted concentration of half-maximal effect
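Whole-lifecycle infectious HCVcc-Cre system; cells 1,000/well, compound then virus (~0.5 moi) added 4 h after plating, 44 h culture. Luciferase read 15 sec following 15 min substrate incubation, room temp.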
Numbers without * were called inactive; ? = inconclusive; . = no result shown; [ ] = another dose, or the depositor's remark. Unless noted, calls come from the whole dose curve; as a rule, active = well fitted curve in the direction sought with a large enough effect; inconclusive = small, poorly fitted or top-dose-only effect, or another doubt; inactive = no such curve, though single readings can be large; an effect the other way counts as inactive or inconclusive. % is set by controls: 0 for no effect and ±100 for the full control effect.

SMILES	Giardia FBPA inh	Lassa entry inh	Marburg entry inh	HCMV antiviral	FMDV inh	HCV inhibitor
CCN1C(=O)[C@@H]2[C@@H](c3ccc(-c4ccc(Cl)c(Cl)c4)cc3)N3CCCC[C@@]3(C(=O)OC)[C@@H]2C1=O	.	.	.	2.2	0.0%	13.6%
COCCNC(=S)N/N=C(\C)c1ccc2cc(OC)ccc2c1	-1.2%	8.2µM*	?	-74.9*	-26.3%	?
O=C1C(n2ccc3ccccc32)c2cc(OC(F)(F)F)ccc2N1Cc1ccc(C(F)(F)F)cc1 (centres undefined)	.	.	.	-88.8*	.	.
O=C(NNC(=O)OCc1ccccc1)OCc1ccccc1	.	?	?	-98.9*	17.6%	16.0%
COc1ccc(C/C(N)=N/n2cnnc2)cc1Cl	7.0%	-16.5%	3.9%	-6.6	0.0%	12.9%
CN(C)c1ccc(SC#N)cc1	-0.6%	-5.6%	22.4%	-1.8	-25.8%	13.1%
Cc1ccc(Cc2c(C)nc3c(-c4ccccc4)c(C)[nH]n3c2=O)cc1	.	7.8%[46.1 µM]	?	-72.8*	?	.
CC[C@H]1OC(c2ccccc2)[C@H](C)[C@H]2O[C@@H]2[C@@H]1C(=O)OC (some centres undefined)	.	.	-5.4%[14.2 µM]	.	.	.
COc1ccc(CNC(=O)C(=O)NCC(c2ccco2)S(=O)(=O)c2ccc(Cl)cc2)cc1 (centres undefined)	.	-28.5%[46.1 µM]	.	3.5	?	.
O=C(/C=C/c1ccc(Cl)cc1)c1cccnc1	-4.9%	-2.3%	?	-7.8	-7.4%	12.0%
NS(=O)(=O)c1ccc2c(c1)C(=NO)c1cc(S(N)(=O)=O)ccc1-2	-1.2%	0.8%[46.1 µM]	4.4%[46.1 µM]	-19.3	8.0%	-7.4%
CCOc1cc(NC(=S)NCCCN2CCOCC2)c(OCC)cc1NC(=O)C(C)C	?	9.2%	8.5%	-25.9	-13.5%	-0.7%
C#CC[N+](C)(C)CCCCCCCCCC	8.1%	-29.1%	-16.6%	-98.1*	0.0%	?
CC(=O)OCC1OC(C#CCC2CCCCC2)C=CC1OC(C)=O (centres undefined)	-1.7%[12.9 µM]	.	.	.	.	.
CCCOc1ccc(C(=O)NC(=S)NCc2cccnc2)cc1	0.3%	-16.7%	0.2%	-64.7*	-20.2%	?
CC(=O)c1cc(C(=O)Nc2cc(C)cc(C)c2)c2ccccn12	.	27.0%[46.1 µM]	-11.8%[46.1 µM]	?	6.5%	.
Cc1cc(C)n2cc(CSc3nnc(-c4ccccc4)c(-c4ccccc4)n3)nc2n1	.	.	.	-9.1	28.2µM*	5.6%
N#Cc1cc2c(nc1SCC(=O)N1CCOCC1)CCCCC2	2.9%	?	-29.2%	-77.1*	.	2.0%
Nc1ncnc2occ(-c3ccc(NC(=O)Nc4cc(C(F)(F)F)cc(C(F)(F)F)c4)cc3)c12	.	19.9µM*	.	.	.	.
CCC(=O)NC(c1ccccc1OC)c1ccc2cccnc2c1O (centres undefined)	?	?	4.61µM*	.	-15.2%	2.51µM*
COc1cc(C(=O)N(CCCN(C)C)c2nc3c(OC)cccc3s2)cc(OC)c1OC	.	-10.1%[46.1 µM]	.	-6.9	-7.4%	.
O=C(N/N=C/C=C/c1ccccc1)C1CC1c1ccccc1 (centres undefined)	3.5%	0.13µM*	?	5.3	12.8%	-18.1%
Cc1ccc2c(c1C)NC(=O)CC2c1ccc(Cl)cc1Cl (centres undefined)	.	-0.3%[46.1 µM]	-20.8%[46.1 µM]	-14.1	?	.
Cc1ccc(S(=O)(=O)N2CCOCC2)cc1C(=O)OCC(=O)c1ccc[nH]1	.	.	.	-11.7	-25.7%	11.2µM*
CCCCCCCCCc1ccc(OCCOCCO)cc1	.	.	.	.	11.2µM*	.
SMILES	Giardia FBPA inh	Lassa entry inh	Marburg entry inh	HCMV antiviral	FMDV inh	HCV inhibitor
COCC1=C(C(=O)OC)C(c2ccccc2)N(C(C)=O)C(=O)N1 (centres undefined)	.	.	0.8%[14.2 µM]	.	.	.
COc1cc(OC)c(C2CC(=O)N3CN(c4ccc(C)cc4)CSC3=C2C#N)cc1OC (centres undefined)	?	18.7%	2.9%	64.2	24.6%	-5.7%
O=c1c2ccccc2c(-c2cccc(C(F)(F)F)c2)nn1-c1ccccc1	-10.2%	?	?	-3.7	-4.8%	8.0%
Oc1c(CN2CCN(c3ccccc3)CC2)cc(Br)c2cccnc12	-22.8%	.	.	-70.3*	?	?
O=C(NC12CC3CC(CC(C3)C1)C2)c1ccc(Br)o1	6.1%	?	2.1%[46.1 µM]	-36.2	3.9%	-14.8%
CCN1C(=O)[C@@H]2[C@H]3[C@H](O)[C@H](O)CC(=NO[C@@H]4O[C@H](COC(C)=O)[C@@H](OC(C)=O)[C@H](OC(C)=O)[C@@H]4OC(C)=O)[C@@H]3CC[C@H]2C1=O	.	.	12.1%[14.2 µM]	.	.	.
Oc1c(C(c2ccccc2Cl)N2CCCC2)ccc2cccnc12 (centres undefined)	-8.3%	.	.	-5.2	?	10µM*
Cc1oc(-c2ccccc2)nc1CNC(=O)Nc1ccccc1	.	-8.9%[46.1 µM]	.	-17.7	-2.6%	.
CSc1ccc(/C=N\NC(=O)CNc2ccc(C)cc2)cc1	2.4%	1.3µM*	-7.6%	9.7	.	10.3%
CCCN(C(=O)Cn1cnc2sc(C)c(S(=O)(=O)N3CCN(c4ncccn4)CC3)c2c1=O)c1cccc(C)c1	.	-8.8%[46.1 µM]	34.7%[46.1 µM]	-17.1	-32.2%	.
CC(C)OCc1cc(CN2CCN(c3ccccc3)CC2)c(O)c2ncccc12	.	?	?	-70.0*	?	.
COc1cc2c(cc1OC)C(c1ccc(-c3ccccc3Cl)o1)=NCC2	-9.2%	?	20.6µM*	-19.0	-11.2%	5.62µM*
Cc1ccc(CN2CCC(C(=O)Nc3cccc(-c4cccc(F)c4)c3)CC2)o1	.	.	.	11.4	-20.5%	?
COc1cccc(CC(=O)N2CCc3nc(-c4ccc(OC)cc4C)c4c(c3C2)CO[C@@H](c2ccccc2)C4)c1	4.1%[12.9 µM]	.	.	.	.	.
Cc1nn(-c2ccccc2)c(C)c1Cc1ccc(O)cc1	11.0%	.	.	.	-10.3%	?
CCOC(=O)[C@H]1[C@H]2COc3ccc(Cl)cc3[C@@H]2N2C(=O)CN(Cc3ccc(Cl)cc3)C(=O)[C@@]12C	.	.	.	-99.4*	?	-1.5%
COc1ccc(N(CCCN2C(=O)c3cccc4cccc(c34)C2=O)C(=O)c2cccs2)cc1	8.5%	0.1%	2.5%	-21.3	-29.0%	?

Assay outcomes deposited in PubChem BioAssay by National Center for Advancing Translational Sciences (NCATS).
